Source: the supplement of paper PMC11732987, “Enantioselective OTUD7B fragment discovery through chemoproteomics screening and high-throughput optimisation” (Communications Chemistry, 2025)

How the values were obtained:
Assay in all cases: log2 ratio of Biotin-Ahx-Ub-VS probe labelling (fragment/DMSO); higher = less target engagement (more negative = stronger competition), active = hit call of the paper (q ≤ 0.05, log2 ratio ≤ -1)
Details in all cases: compound concentration: 200 uM; treatment time: 3 h
USP42 = molecular target: T1, USP42 (UniProt Q9H9J4)
T1 sequence (whole entry): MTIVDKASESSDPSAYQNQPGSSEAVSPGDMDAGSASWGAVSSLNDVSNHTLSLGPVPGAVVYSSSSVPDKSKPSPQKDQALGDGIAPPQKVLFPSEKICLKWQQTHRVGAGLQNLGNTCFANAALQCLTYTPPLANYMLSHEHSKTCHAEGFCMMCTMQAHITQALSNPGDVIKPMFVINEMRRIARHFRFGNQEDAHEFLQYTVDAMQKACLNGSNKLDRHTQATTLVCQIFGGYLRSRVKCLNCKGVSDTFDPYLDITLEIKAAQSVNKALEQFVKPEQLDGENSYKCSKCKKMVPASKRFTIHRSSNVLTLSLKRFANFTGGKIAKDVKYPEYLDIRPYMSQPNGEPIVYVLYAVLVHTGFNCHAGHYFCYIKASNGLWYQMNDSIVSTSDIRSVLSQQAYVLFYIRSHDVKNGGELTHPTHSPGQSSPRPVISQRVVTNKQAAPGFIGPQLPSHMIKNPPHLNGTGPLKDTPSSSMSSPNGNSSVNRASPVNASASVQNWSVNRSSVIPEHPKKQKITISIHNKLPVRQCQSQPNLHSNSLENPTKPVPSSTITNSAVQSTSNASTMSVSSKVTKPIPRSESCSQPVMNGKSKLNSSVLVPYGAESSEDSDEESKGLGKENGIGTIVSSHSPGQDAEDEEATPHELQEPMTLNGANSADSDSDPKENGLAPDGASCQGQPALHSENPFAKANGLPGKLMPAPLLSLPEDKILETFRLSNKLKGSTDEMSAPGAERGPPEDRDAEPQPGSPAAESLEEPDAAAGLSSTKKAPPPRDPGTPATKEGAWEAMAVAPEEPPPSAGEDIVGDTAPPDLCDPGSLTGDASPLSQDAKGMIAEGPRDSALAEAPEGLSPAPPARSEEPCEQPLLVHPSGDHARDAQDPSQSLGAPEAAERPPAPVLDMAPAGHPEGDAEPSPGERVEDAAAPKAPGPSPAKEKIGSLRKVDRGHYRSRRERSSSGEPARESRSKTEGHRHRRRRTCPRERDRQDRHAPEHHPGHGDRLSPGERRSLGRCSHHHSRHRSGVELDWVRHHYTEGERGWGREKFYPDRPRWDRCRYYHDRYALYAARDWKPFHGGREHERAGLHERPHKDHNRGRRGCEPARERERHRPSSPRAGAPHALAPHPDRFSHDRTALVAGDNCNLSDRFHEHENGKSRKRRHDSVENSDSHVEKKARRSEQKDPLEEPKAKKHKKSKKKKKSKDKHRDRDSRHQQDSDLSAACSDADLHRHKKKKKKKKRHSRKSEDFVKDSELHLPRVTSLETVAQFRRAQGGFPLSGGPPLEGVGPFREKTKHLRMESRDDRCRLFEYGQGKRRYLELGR
Summary of the method: (§1)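 Labelled DUBs from HEK293T lysate were NeutrAvidin-enriched, digested with LysC and trypsin, and run by diaPASEF LC-MS/MS. Before that, each 495 µg sample in Tris/CHAPS/IGEPAL buffer with protease inhibitors was treated in triplicate with fragment at 200 µM or vehicle for 3 h, then with Biotin-Ahx-Ub-VS at 0.5 µM final for 1 h. Values are average log2 ratios of fragment over vehicle by unpaired t-test, based on global-median-normalised Spectronaut label-free quantities from proteins with ≥2 unique peptides.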

USP46 = USP46 (UniProt P62068)
Summary of the method: as §1

USP47 = molecular target: T2, USP47 (UniProt Q96K76)
T2 sequence (whole entry): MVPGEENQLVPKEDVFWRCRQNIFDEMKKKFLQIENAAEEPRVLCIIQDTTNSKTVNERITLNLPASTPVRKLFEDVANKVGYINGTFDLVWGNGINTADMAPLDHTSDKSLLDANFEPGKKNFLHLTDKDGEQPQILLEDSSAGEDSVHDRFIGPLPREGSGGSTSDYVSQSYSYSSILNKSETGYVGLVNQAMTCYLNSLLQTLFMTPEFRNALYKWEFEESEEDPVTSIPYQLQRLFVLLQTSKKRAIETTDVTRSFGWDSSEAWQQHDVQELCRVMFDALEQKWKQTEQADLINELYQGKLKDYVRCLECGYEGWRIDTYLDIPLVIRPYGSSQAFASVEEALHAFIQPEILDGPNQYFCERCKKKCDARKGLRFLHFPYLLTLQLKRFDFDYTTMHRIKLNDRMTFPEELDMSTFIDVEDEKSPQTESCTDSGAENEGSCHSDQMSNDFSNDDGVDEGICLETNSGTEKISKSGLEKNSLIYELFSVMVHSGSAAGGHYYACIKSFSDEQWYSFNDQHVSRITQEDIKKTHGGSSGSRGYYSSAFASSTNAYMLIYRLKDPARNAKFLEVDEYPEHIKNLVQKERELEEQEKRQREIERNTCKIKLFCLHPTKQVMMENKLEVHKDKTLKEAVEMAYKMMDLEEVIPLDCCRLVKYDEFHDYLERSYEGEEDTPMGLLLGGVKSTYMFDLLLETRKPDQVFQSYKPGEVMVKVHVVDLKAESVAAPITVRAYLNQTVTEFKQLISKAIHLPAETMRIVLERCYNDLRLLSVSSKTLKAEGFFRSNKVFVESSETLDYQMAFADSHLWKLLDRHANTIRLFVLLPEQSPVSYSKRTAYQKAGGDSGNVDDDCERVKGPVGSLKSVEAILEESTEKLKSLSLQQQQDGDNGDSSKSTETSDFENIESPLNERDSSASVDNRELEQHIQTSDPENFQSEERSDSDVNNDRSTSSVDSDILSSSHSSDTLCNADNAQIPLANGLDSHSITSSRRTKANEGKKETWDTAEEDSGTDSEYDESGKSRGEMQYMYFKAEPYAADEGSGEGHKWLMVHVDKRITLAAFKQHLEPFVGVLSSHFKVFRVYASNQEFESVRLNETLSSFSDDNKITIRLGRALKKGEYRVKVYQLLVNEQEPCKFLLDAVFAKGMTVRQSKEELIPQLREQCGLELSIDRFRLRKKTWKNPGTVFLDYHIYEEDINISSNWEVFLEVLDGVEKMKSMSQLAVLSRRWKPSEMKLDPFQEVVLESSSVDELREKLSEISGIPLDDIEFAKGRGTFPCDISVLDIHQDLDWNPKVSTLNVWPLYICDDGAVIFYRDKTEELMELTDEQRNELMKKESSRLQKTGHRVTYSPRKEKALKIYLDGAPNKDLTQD
Summary of the method: as §1

USP48 = molecular target: T3, USP48 (UniProt Q86UV5)
T3 sequence (whole entry): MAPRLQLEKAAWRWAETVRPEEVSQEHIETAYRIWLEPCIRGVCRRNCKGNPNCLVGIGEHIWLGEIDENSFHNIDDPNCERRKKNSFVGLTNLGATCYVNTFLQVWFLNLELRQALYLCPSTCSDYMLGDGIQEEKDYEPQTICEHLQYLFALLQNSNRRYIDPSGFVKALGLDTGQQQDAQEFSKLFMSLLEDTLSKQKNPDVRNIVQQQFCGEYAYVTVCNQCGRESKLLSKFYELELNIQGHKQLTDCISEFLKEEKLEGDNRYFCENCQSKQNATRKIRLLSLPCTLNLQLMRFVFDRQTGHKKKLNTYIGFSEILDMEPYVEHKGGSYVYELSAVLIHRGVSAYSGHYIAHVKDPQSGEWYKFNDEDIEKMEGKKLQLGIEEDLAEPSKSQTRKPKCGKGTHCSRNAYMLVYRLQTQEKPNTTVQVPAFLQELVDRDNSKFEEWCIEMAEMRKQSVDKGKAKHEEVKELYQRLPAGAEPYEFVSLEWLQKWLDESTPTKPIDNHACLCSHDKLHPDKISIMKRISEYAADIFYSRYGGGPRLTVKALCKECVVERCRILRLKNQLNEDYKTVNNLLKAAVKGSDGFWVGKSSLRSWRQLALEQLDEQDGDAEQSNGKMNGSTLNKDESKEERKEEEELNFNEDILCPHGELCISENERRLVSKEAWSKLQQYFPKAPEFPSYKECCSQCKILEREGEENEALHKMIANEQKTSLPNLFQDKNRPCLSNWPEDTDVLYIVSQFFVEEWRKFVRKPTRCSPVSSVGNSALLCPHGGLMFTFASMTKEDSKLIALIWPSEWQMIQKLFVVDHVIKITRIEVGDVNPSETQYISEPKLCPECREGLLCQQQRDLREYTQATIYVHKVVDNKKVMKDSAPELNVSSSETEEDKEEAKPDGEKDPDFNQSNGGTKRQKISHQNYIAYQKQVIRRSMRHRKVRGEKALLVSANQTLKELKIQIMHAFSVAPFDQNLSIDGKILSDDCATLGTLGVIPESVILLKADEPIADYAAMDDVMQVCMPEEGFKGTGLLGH
Summary of the method: as §1

USP5 = molecular target: T4, USP5 (UniProt P45974)
T4 sequence (whole entry): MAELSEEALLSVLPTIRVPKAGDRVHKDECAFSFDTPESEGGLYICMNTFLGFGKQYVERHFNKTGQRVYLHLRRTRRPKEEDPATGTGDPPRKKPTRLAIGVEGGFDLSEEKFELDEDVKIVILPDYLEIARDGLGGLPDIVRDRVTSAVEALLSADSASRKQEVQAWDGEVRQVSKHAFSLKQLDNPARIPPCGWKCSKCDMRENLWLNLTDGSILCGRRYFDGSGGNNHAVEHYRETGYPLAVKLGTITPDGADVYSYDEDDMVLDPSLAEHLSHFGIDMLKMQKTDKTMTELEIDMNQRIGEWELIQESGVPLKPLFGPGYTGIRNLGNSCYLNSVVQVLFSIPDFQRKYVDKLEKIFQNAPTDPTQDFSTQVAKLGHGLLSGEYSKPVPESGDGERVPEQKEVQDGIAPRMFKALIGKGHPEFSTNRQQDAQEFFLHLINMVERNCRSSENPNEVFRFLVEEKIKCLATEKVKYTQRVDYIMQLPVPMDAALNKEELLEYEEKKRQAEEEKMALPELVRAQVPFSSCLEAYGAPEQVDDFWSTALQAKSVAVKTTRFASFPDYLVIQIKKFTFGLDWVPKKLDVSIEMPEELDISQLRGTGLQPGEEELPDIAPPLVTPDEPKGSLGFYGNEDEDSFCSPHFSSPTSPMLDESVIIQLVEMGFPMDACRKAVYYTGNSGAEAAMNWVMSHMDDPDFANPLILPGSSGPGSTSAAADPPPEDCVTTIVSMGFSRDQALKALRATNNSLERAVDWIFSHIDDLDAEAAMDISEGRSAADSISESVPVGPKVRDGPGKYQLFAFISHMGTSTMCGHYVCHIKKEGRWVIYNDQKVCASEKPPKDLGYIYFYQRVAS
Summary of the method: as §1

USP54 = USP54 (UniProt Q70EL1)
Summary of the method: as §1

USP7 = USP7 (UniProt Q93009)
Summary of the method: as §1

USP8 = molecular target: T5, USP8 (UniProt P40818)
T5 sequence (whole entry): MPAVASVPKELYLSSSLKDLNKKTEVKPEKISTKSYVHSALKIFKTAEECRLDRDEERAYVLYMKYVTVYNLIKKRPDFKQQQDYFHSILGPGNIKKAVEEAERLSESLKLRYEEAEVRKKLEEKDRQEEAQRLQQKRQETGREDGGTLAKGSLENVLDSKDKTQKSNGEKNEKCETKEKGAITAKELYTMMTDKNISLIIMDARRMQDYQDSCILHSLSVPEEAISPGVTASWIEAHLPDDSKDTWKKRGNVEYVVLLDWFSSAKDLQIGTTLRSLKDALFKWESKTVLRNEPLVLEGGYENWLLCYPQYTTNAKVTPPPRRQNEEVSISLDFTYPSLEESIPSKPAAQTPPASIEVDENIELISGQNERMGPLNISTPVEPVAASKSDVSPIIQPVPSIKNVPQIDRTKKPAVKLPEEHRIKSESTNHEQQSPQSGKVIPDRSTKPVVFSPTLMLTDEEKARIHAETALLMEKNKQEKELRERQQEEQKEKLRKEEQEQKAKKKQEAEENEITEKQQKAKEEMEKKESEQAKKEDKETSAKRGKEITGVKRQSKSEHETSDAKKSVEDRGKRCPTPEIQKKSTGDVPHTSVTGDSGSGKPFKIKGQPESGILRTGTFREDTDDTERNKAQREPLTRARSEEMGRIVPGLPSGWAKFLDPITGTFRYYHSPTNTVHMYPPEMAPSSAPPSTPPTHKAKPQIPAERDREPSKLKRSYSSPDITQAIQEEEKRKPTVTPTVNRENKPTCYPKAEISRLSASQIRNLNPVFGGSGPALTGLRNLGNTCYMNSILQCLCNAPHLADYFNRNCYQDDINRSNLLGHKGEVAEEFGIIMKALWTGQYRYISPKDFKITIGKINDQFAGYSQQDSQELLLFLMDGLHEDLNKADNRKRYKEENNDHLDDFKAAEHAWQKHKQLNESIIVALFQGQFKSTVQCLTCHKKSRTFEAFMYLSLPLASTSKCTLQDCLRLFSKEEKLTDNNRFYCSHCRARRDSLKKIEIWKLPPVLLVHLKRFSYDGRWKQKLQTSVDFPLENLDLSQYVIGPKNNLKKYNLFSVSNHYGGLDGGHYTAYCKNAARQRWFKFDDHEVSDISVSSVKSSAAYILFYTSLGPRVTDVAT
Summary of the method: as §1

Measured: log2 ratio of Biotin-Ahx-Ub-VS probe labelling

USP7, sequence (Q93009 whole entry, looked up): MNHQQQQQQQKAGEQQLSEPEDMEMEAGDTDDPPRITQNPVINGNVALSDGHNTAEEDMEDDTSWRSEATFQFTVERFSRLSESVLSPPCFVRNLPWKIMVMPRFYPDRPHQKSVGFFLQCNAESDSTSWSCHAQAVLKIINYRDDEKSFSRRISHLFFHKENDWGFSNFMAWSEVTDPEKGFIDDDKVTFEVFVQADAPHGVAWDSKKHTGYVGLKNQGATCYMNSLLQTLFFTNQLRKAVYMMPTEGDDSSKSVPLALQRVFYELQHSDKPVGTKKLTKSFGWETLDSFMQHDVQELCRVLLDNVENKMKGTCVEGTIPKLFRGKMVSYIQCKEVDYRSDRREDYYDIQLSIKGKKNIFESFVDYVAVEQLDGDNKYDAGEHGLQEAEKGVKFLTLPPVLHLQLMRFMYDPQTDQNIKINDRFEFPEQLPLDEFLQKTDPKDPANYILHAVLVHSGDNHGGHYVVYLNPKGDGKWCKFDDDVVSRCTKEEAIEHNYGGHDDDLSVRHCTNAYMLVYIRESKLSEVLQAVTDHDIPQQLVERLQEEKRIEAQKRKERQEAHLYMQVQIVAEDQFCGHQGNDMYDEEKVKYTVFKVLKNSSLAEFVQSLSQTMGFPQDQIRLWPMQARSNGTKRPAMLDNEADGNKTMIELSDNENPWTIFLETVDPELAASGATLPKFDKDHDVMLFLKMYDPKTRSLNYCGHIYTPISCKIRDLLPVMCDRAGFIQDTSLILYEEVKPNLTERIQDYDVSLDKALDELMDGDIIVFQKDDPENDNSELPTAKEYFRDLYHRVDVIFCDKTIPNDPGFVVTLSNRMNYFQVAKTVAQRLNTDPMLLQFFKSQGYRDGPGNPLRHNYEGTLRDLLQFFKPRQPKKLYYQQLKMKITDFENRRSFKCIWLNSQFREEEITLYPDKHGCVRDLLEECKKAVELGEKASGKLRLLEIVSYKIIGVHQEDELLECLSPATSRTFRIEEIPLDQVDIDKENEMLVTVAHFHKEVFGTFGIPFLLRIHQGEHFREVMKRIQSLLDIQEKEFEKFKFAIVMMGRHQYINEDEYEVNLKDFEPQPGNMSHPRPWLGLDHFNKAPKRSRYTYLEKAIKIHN
USP46, sequence (P62068 whole entry): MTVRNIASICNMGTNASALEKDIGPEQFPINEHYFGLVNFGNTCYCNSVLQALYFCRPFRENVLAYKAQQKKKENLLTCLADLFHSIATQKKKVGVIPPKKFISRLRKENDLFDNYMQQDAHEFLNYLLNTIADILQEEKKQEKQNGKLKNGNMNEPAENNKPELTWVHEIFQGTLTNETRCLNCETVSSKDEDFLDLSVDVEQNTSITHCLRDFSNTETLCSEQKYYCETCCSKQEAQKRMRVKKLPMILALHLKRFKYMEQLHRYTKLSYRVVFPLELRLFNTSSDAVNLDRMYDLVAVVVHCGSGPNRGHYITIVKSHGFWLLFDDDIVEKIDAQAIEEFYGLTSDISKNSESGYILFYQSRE
USP54, sequence (Q70EL1 whole entry): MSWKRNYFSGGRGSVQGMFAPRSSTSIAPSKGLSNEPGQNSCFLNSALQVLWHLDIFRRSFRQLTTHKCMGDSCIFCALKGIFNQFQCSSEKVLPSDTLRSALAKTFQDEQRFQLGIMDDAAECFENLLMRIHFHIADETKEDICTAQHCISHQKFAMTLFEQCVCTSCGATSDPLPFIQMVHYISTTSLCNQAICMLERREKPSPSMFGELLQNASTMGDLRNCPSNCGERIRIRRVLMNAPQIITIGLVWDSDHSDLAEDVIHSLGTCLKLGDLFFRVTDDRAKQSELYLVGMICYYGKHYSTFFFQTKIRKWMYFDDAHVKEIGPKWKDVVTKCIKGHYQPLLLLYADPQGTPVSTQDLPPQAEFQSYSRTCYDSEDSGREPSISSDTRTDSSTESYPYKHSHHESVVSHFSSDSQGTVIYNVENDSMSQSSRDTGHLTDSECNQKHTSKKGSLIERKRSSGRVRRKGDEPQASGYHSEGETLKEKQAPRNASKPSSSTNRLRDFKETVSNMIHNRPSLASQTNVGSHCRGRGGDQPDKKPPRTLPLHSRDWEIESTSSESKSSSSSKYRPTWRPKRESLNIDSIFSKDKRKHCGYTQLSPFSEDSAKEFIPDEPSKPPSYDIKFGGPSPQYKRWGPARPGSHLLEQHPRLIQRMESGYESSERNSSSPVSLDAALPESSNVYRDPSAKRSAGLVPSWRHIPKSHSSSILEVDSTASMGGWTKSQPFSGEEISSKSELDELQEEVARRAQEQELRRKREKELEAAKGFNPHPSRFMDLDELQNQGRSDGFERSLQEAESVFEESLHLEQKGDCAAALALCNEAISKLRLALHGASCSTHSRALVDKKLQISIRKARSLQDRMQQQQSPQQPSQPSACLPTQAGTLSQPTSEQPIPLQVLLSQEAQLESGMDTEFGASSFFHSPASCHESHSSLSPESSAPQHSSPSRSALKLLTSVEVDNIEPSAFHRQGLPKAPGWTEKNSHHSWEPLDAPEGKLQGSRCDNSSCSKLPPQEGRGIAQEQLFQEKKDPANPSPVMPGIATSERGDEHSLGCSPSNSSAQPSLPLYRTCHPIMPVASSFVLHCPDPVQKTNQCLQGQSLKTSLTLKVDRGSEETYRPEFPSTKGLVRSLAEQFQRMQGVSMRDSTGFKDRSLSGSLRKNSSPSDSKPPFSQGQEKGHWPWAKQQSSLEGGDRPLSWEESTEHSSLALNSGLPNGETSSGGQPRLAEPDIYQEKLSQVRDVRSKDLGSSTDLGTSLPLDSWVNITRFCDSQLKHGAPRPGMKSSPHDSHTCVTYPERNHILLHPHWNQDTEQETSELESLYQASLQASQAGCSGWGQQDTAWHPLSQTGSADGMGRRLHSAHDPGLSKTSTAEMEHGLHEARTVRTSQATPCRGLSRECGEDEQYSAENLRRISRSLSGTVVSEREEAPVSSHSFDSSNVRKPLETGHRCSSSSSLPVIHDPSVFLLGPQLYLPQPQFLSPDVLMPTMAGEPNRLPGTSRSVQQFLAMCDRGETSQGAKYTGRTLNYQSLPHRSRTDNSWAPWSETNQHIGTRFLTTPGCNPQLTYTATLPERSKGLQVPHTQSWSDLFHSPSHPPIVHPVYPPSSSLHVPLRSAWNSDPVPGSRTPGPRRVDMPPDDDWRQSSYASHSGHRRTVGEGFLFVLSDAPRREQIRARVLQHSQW

CC(c1ccccc1)N(C)C(=O)CCl (stereo not drawn)
inactive: USP42 -0.0241 | USP46 -0.161 | USP47 0.0295 | USP48 -0.407 | USP5 0.359 | USP54 0.0889 | USP7 -0.735 | USP8 -0.0666
